# Laboratory results: paper PMC7862700, “An all-to-all approach to the identification of sequence-specific readers for epigenetic DNA modifications on cytosine”
# Legend:
# Experiment in all cases: DAPPL (digital affinity profiling via proximity ligation, sequencing); 10 mM Tris-HCl pH 7.5, 50 mM NaCl, 1 mM DTT, 4% glycerol, room temperature, 30 min; GST-TFs on glutathione beads, 16-mer random dsDNA library, 0.1% formaldehyde crosslink after washing; high values mean tight binding
# Conditions in all cases: protein: recombinant; tags: N-terminal GST; dsDNA, one strand shown
# SPIC = molecular target: T1, SPIC (Homo sapiens, UniProt Q8N5J4 1-248)
# T1 sequence: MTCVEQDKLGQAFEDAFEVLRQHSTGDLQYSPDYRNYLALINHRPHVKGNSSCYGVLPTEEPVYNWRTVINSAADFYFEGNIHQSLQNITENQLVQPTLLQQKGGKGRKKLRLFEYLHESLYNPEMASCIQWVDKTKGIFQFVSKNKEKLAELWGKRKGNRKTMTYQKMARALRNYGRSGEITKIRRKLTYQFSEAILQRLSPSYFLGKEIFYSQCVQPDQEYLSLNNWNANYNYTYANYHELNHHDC
# Summary of the method: (§1)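 Human transcription factors fused to GST were expressed in yeast, captured on glutathione beads, given DNA barcodes and pooled with a GST-only negative control. Pools were incubated with 200 nmole of a 16-mer random double-stranded DNA library in Tris/NaCl/DTT/glycerol buffer at room temperature for 30 min. They were then washed, crosslinked with 0.1% formaldehyde, proximity-ligated (BsaI/T4 ligase, 1 h, 37 °C), PCR-amplified and sequenced on an Illumina NextSeq500. Binding signal is each 6-mer's read frequency for a factor divided by its frequency for the GST control.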
# ETV7 = molecular target: T2, ETV7 (Homo sapiens, UniProt Q9Y603 1-341)
# T2 sequence: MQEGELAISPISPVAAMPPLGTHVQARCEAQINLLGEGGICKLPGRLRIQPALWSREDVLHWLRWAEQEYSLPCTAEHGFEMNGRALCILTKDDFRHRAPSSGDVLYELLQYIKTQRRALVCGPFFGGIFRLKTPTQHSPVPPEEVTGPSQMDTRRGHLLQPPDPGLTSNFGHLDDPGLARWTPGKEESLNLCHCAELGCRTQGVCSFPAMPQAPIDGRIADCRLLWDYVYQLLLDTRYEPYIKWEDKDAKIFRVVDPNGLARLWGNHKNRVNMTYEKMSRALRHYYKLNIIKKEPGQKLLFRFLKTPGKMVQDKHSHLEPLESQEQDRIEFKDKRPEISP
# Summary of the method: as §1
# EHF = molecular target: T3, EHF (Homo sapiens, UniProt Q9NZC4 1-300)
# T3 sequence: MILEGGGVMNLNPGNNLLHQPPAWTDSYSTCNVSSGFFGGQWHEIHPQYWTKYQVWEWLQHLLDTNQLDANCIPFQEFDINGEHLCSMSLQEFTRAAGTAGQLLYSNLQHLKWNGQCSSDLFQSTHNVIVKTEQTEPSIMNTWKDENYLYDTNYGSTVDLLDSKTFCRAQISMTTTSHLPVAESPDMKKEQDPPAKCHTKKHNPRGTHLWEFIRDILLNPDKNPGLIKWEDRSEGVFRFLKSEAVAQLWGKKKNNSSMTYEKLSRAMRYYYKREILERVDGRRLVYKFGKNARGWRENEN
# Summary of the method: as §1
# ELF3 = molecular target: T4, ELF3 (Homo sapiens, UniProt P78545 1-371)
# T4 sequence: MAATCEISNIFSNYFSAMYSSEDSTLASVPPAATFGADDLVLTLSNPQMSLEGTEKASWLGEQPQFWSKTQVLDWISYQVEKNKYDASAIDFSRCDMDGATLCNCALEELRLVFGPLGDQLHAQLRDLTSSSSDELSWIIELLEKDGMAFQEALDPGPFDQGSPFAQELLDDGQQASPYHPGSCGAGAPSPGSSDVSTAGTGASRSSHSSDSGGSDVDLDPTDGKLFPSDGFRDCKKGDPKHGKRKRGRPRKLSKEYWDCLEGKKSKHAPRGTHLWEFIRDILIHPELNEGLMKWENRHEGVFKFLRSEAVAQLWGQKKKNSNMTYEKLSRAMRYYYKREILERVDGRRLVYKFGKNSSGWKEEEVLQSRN
# Summary of the method: as §1
# GABPA = molecular target: T5, GABPA (Homo sapiens, UniProt Q06546 1-454)
# T5 sequence: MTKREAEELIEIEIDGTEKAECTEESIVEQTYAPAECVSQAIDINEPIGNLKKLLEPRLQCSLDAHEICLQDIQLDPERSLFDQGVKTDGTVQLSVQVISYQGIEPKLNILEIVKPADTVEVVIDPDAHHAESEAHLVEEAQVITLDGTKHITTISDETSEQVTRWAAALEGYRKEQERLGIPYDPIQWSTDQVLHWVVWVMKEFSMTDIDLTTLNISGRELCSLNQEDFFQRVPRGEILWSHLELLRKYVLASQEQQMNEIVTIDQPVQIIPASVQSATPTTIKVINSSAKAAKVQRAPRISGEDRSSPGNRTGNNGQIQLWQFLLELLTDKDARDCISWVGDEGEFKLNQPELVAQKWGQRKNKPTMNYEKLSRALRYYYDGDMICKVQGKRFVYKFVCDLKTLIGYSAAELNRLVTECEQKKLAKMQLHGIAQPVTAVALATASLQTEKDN
# Summary of the method: as §1
# ERG = molecular target: T6, ERG (Homo sapiens, UniProt P11308 1-479)
# T6 sequence: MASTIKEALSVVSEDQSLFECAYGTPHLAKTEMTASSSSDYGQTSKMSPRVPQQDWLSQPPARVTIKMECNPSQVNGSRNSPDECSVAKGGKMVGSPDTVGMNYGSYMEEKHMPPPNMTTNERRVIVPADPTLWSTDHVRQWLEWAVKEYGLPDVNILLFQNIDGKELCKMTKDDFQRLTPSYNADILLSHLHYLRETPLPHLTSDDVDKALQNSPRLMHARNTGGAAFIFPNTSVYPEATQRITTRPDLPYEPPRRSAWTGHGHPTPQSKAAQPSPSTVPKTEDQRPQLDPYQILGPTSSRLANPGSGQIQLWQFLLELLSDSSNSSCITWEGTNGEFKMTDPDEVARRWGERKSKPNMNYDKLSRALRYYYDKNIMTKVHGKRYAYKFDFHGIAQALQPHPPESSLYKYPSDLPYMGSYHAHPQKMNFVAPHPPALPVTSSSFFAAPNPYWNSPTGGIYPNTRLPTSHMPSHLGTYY
# Summary of the method: as §1
# ELK3 = molecular target: T7, ELK3 (Homo sapiens, UniProt P41970 1-407)
# T7 sequence: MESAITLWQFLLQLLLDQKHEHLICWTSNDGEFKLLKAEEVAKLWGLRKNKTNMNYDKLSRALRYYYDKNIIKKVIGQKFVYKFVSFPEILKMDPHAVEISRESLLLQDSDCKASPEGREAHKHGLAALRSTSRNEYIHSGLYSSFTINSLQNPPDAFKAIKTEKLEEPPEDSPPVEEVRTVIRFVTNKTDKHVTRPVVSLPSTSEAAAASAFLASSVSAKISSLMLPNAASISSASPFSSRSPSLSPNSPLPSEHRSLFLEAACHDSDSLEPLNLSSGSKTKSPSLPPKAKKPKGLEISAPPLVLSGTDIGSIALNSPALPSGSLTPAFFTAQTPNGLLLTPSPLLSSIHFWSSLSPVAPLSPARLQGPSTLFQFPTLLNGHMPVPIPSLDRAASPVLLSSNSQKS
# Summary of the method: as §1
# ETV2 = molecular target: T8, ETV2 (Homo sapiens, UniProt O00321 1-342)
# T8 sequence: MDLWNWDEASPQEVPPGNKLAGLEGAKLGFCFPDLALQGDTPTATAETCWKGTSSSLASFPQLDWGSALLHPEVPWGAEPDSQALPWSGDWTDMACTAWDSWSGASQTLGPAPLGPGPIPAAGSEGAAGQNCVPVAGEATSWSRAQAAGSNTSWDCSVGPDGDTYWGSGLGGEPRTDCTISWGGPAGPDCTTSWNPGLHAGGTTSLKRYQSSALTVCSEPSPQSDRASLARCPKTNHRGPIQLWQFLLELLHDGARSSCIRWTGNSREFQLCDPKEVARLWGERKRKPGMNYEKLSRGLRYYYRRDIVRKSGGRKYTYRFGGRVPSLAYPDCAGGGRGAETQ
# Summary of the method: as §1
# ELF1 = ELF1 (Homo sapiens, UniProt P32519 1-619)
# Summary of the method: as §1
# ELK4 = molecular target: T9, ELK4 (Homo sapiens, UniProt P28324-2 1-405)
# T9 sequence: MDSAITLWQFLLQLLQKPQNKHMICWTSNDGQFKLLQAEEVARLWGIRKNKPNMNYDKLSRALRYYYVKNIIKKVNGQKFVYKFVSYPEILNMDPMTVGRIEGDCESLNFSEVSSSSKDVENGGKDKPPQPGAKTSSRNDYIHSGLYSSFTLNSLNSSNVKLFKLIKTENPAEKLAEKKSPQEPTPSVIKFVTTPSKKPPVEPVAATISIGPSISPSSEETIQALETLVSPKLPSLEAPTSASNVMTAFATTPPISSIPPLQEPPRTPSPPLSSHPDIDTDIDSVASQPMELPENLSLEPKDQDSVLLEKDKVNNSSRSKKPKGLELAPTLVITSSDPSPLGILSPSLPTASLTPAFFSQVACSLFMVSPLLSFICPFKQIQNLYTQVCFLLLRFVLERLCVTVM
# Summary of the method: as §1
# ETV1 = ETV1 (Homo sapiens, UniProt P50549 1-477)
# Summary of the method: as §1
# ETS2 = molecular target: T10, ETS2 (Homo sapiens, UniProt P15036 1-469)
# T10 sequence: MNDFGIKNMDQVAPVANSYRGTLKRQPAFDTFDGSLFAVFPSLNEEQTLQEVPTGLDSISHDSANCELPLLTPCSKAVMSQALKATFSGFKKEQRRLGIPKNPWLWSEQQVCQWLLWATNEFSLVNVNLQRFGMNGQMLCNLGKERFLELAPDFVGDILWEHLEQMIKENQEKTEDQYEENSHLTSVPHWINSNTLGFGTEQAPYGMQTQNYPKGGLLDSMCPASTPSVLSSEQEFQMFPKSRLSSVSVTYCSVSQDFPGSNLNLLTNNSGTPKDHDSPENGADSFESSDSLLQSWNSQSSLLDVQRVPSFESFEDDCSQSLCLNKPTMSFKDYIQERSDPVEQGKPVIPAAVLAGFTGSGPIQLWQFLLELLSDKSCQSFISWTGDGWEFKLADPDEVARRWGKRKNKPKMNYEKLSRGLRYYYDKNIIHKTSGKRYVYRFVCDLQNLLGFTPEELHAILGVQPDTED
# Summary of the method: as §1
# Chain of ELF1 (P32519 whole entry): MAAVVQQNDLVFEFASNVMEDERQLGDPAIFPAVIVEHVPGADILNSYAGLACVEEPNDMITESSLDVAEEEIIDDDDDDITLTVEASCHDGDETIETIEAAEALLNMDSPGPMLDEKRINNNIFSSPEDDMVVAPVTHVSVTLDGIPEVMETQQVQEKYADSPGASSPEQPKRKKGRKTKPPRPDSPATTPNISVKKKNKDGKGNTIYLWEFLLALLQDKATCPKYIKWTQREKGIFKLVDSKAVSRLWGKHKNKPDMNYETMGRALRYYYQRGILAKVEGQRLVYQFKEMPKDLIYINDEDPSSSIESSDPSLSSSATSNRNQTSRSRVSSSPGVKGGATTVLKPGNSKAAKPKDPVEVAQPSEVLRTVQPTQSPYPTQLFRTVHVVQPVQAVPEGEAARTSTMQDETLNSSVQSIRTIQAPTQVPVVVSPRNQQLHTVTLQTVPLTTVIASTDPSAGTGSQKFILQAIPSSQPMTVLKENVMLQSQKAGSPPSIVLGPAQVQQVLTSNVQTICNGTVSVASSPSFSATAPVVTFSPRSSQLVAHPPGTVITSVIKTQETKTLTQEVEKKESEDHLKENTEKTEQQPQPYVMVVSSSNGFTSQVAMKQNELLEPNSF
# Chain of ETV1 (P50549 whole entry): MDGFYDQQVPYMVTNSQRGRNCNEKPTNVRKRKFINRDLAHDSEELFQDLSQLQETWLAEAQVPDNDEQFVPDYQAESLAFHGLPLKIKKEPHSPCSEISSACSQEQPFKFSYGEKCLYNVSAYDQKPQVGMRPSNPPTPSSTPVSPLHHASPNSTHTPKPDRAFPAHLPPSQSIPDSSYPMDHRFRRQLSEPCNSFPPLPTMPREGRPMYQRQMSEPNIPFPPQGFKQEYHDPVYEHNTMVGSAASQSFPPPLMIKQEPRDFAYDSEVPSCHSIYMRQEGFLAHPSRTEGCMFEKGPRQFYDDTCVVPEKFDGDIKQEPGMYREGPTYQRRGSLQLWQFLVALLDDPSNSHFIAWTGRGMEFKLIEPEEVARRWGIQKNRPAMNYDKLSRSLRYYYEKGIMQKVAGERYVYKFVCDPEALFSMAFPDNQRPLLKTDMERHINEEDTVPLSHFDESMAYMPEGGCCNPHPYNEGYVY
sequence,measurement,setting,value
AAGGCC,binding signal,SPIC,"1.06 fold enrichment (6-mer frequency, TF over GST control)"
same,binding signal,ETV7,"1.01 fold enrichment (6-mer frequency, TF over GST control)"
AGATAC,binding signal,EHF,"1 fold enrichment (6-mer frequency, TF over GST control)"
same,binding signal,SPIC,"1.05 fold enrichment (6-mer frequency, TF over GST control)"
same,binding signal,ELF3,"1.01 fold enrichment (6-mer frequency, TF over GST control)"
ACGAGC,binding signal,GABPA,"1.01 fold enrichment (6-mer frequency, TF over GST control)"
same,binding signal,ERG,"1.01 fold enrichment (6-mer frequency, TF over GST control)"
same,binding signal,EHF,"1.02 fold enrichment (6-mer frequency, TF over GST control)"
same,binding signal,ELK3,"1.03 fold enrichment (6-mer frequency, TF over GST control)"
same,binding signal,SPIC,"1.06 fold enrichment (6-mer frequency, TF over GST control)"
same,binding signal,ETV2,"1.04 fold enrichment (6-mer frequency, TF over GST control)"
same,binding signal,ELF3,"1.01 fold enrichment (6-mer frequency, TF over GST control)"
GTGCCG,binding signal,SPIC,"1.03 fold enrichment (6-mer frequency, TF over GST control)"
same,binding signal,ETV2,"1.01 fold enrichment (6-mer frequency, TF over GST control)"
CACTGA,binding signal,GABPA,"1.09 fold enrichment (6-mer frequency, TF over GST control)"
same,binding signal,ELF1,"1.02 fold enrichment (6-mer frequency, TF over GST control)"
same,binding signal,ELK3,"1.07 fold enrichment (6-mer frequency, TF over GST control)"
same,binding signal,SPIC,"1.06 fold enrichment (6-mer frequency, TF over GST control)"
same,binding signal,ELK4,"1.01 fold enrichment (6-mer frequency, TF over GST control)"
same,binding signal,ETV1,"1.09 fold enrichment (6-mer frequency, TF over GST control)"
same,binding signal,ETS2,"1.04 fold enrichment (6-mer frequency, TF over GST control)"
